In PubChem BioAssay (NCI):
About 79,000 compounds went through this panel and 15% of them were active in at least one assay; those are over-represented in the sample as a whole. The source made the active and inactive calls. No stated cut-off is given here; in the data, active means growth inhibition above about 70%; inactive means the rest. Where a SMILES comes first, the peptide text is derived from it. The star is where a group is joined. Cbz = O=C(OCc1ccccc1)*

Columns and labels:
[1] = NCI Yeast Anticancer Drug Screen. Data for the rad50 strain (AID 155);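 further: 0% = growth of vehicle-only cultures of the same strain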; details: S. cerevisiae rad50 strain growth inhibition; at 50.0 µM; active compounds read high
Procedure, shortened: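 Relative growth inhibition (compound vs vehicle) was measured in yeast with a defined repair-gene alteration.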

[2] = NCI Yeast Anticancer Drug Screen. Data for the mec2-1 strain (AID 157); details: S. cerevisiae mec2-1 strain, at 50.0 µM, active compounds read high
Procedure, shortened: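 Growth inhibition is read against vehicle-treated controls after compound exposure of the mec2-1 yeast strain, which is defective in DNA damage repair or cell cycle control.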

[3] = NCI Yeast Anticancer Drug Screen. Data for the sgs1 mgt1 strain (AID 161);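 further: 0% = growth of cultures given vehicle only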; details: S. cerevisiae sgs1 mgt1 strain, at 50.0 µM, active compounds read high
Procedure, shortened: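 Yeast cells carrying a defined DNA-repair defect were exposed to test compounds. Growth inhibition was measured relative to vehicle-treated controls.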

[4] = NCI Yeast Anticancer Drug Screen. Data for the cln2 rad14 strain (AID 165);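 further: 0% = growth equal to vehicle treated cultures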; details: S. cerevisiae cln2 rad14 strain, at 50.0 µM, active compounds read high
Procedure, shortened: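 Growth inhibition, relative to vehicle-treated controls, is the read-out. The test organism is a yeast strain with defined genetic alterations, cln2 rad14.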

[5] = NCI Yeast Anticancer Drug Screen. Data for the bub3 strain (AID 167); details: S. cerevisiae bub3 mutant strain, at 50.0 µM, active compounds read high
Procedure, shortened: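 Screening used yeast with an engineered genetic alteration affecting cell cycle control. Compound-exposed cultures were compared with vehicle cultures, and reduced growth was taken as inhibition.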

[6] = NCI Yeast Anticancer Drug Screen. Data for the mlh1 rad18 strain (AID 175); details: S. cerevisiae mlh1 rad18 strain growth inhibition; at 50.0 µM; active compounds read high
Procedure, shortened: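 Cells of a genetically altered yeast strain, deficient in DNA damage repair, were treated with compound. Their growth was then compared with that of vehicle-treated cultures to give inhibition.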

| SMILES | growth inhibition [1] | growth inhibition [2] | growth inhibition [3] | growth inhibition [4] | growth inhibition [5] | growth inhibition [6] |
| --- | --- | --- | --- | --- | --- | --- |
| C[n+]1ccc(/C=C/c2ccc(O)c(O)c2)c2ccccc21 | 49.8% (inactive) | 33.5% (inactive) | 41.2% (inactive) | 20.5% (inactive) | 3.5% (inactive) | 43% (inactive) |
| O=c1[nH]c2cc([N+](=O)[O-])ccc2nc1/C=C(\O)c1ccc(Cl)cc1 | -23.2% (inactive) | -22.8% (inactive) | -20.1% (inactive) | -9.15% (inactive) | -12.2% (inactive) | -36.7% (inactive) |
| CCCCc1ccc(Nc2nc(=S)c3[nH]cnc3[nH]2)cc1 | 26.9% (inactive) | 19.6% (inactive) | 32.2% (inactive) | 23.9% (inactive) | 35% (inactive) | 6.5% (inactive) |
| CSCCC(NC(=O)C(Cc1ccccc1)NC(=O)OCc1ccccc1)C(=O)O (stereo not drawn) (Cbz-Phe-Met-OH; configuration not given here) | 5.1% (inactive) | -13.2% (inactive) | -1% (inactive) | -40.4% (inactive) | -4.95% (inactive) | 4.85% (inactive) |
| CCC(=O)Oc1ccc(C(C)(C)CC(C)(C)C)cc1 | 32.2% (inactive) | -8.85% (inactive) | 34% (inactive) | -7.05% (inactive) | 6.05% (inactive) | 51.7% (inactive) |
| Nc1ccccc1/C(O)=C1/CCOC1=O | 0.6% (inactive) | -23.6% (inactive) | 2.15% (inactive) | 1.5% (inactive) | 15.3% (inactive) | -3.2% (inactive) |
| Cc1ccc(S(=O)(=O)Oc2c(Br)cc(-c3ccccc3)cc2Br)cc1 | 27.9% (inactive) | 3.4% (inactive) | 13.5% (inactive) | 6.65% (inactive) | -12.4% (inactive) | 18.6% (inactive) |
| O=S1CCS(=O)CCS(=O)CC1 (stereo not given) | -17.1% (inactive) | -2.3% (inactive) | -0.6% (inactive) | -18.6% (inactive) | -0.4% (inactive) | -9.7% (inactive) |
| OC1COCCC(O)(CNCc2ccccc2)C1O (stereo not given) | 7.4% (inactive) | 16.6% (inactive) | -3.95% (inactive) | 8.15% (inactive) | -6.95% (inactive) | -9.1% (inactive) |
| COc1ccc(C(O)C2c3c(cc4c(c3OC)OCO4)CCN2C)c(CO)c1OC (stereo not given) | 14.4% (inactive) | 12.8% (inactive) | 17.6% (inactive) | 37.5% (inactive) | 17.9% (inactive) | 7.45% (inactive) |
| COC1CCCCC(=NNC(N)=O)CCCC1 (stereo not given) | -0.2% (inactive) | -2.65% (inactive) | -13.2% (inactive) | -44.6% (inactive) | -7.15% (inactive) | -1.15% (inactive) |
| N/C(=N\OC(=O)Nc1cccc(Cl)c1)C(Cl)(Cl)Cl | 96.8% (active) | 99.5% (active) | 99.5% (active) | 96.3% (active) | 99.2% (active) | 99% (active) |
| COc1ccc2c(C(=O)O)cc3c4ccccc4ncc3c2c1 | 9.4% (inactive) | 6.65% (inactive) | -6.75% (inactive) | 26.9% (inactive) | -17.9% (inactive) | -13.2% (inactive) |
| COc1cc(O)c2c(=O)c(OC)c(-c3ccc4c(c3)OCO4)oc2c1 | 4.6% (inactive) | 6.2% (inactive) | -9.85% (inactive) | 2.35% (inactive) | -24.2% (inactive) | -44.4% (inactive) |
| CCN(CC)C(=O)CCn1ccc(=O)[nH]c1=O | -52.4% (inactive) | -33.4% (inactive) | -25.8% (inactive) | 9.55% (inactive) | -2.75% (inactive) | -5.35% (inactive) |
| CCOC(=O)c1cc(-c2ccc(OC)c(OC)c2)c[nH]1 | 14.6% (inactive) | -2.3% (inactive) | 40.2% (inactive) | 12.6% (inactive) | 23.1% (inactive) | 28% (inactive) |
| CCN(CC)c1ccc2cc(C(=O)NC(=O)Oc3ccccc3)c(=O)oc2c1 | 25.1% (inactive) | -5.5% (inactive) | -6.05% (inactive) | 25.1% (inactive) | -3.2% (inactive) | 9.35% (inactive) |
| CC1CCC(O)(C(C)(C(=O)O)c2ccccc2)CC1 (stereo not given) | -19.7% (inactive) | -16.8% (inactive) | -5.65% (inactive) | -35.6% (inactive) | -54.8% (inactive) | -8.45% (inactive) |
| O=C1CC2CC(=O)C(S(=O)c3ccccc3)C2C1 (stereo not given) | 6.25% (inactive) | 11.7% (inactive) | 20.1% (inactive) | 3.35% (inactive) | -1.6% (inactive) | 18.6% (inactive) |
| CCC(c1ccc(OC)cc1)c1cc2c(cc1OCC(=O)O)OCO2 (stereo not given) | 36.6% (inactive) | 55.2% (inactive) | 57.1% (inactive) | 53.9% (inactive) | 44.5% (inactive) | 65.5% (inactive) |
